uPA generation = blocks generation of uPA at the cell surface | cell surface uPA generation assay, qHTS | Potency, µM (top dose mostly 38.3 µM), without a hit: top-dose activity change, negative = inhibition, hits mostly inhibitors | 0.31% of 330,000 active | AID 540303; active = well fitted inhibition curve with a large enough effect; inconclusive = small, poorly fitted or top-dose-only effect; inactive = no such curve, though single readings can be large or run the other way; tested in mouse RAW 264.7 cells; note: potency is the fitted concentration of half-maximal effect; % is set by controls: 0 for no effect and ±100 for the full control effect; nearly all actives have a fitted effect of over 55% in size
IL-2 act = activates IL-2 in a cell-based reporter assay; IL-2 activation reporter assay, cell-based qHTS; stimulated with anti-CD3/CD4/CD28 beads; in transgenic mouse T cells; activation, % (series mostly up to about 46 µM); 0.065% of 360,000 active; AID 652025; in the data active = activation above about 50%; inconclusive = mostly about 30% to 49%; note: 0% is about no effect
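Screening format: compound pinned onto unstimulated transgenic mouse T cells, 60 min incubation, then anti-CD3/anti-CD4/anti-CD28 bead stimulation for 18 hours at 37 degrees C, followed by EGFP and DsRed detection.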
p53 reactivator = mutant p53 re-activation in reporter cells; AID 504706; 0.063% of 320,000 active; H1299 p53-A138V BP100-luciferase reporter, luminescence, 24 h; Potency, µM (highest dose often 92.2 µM), for the others: at the highest dose activity change, positive = activation, most hits filed as activators; note: potency is the fitted concentration of half-maximal effect; % of control where 0% means no effect; nearly all actives have a fitted effect of over 45% in size
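H1299 (p53-null), stable ts p53-A138V + BP100-Luc; 1000 cells/well, Opti-MEM/10% FBS; cpd 4 pt, 1:5; 24 h, 37 deg C, 5% CO2; detection reagent 10 min RT; luminescence.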
TCR act = activates T cell receptor signaling. primary human leukocytes, anti-CD3, IL-2 HTRF, 48 h. Potency, µM (titrated, usually from 9.22 µM), for inactives: top-dose activation of IL-2 secretion, actives largely listed as activators. 330,000 tested, under 10 active; note: % of control where 0% means no effect
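Primary human leukocytes receive a-CD3 beads and test compound and are incubated 48 hr. Secreted IL-2 is then assayed by HTRF, measuring 665nm acceptor emission after 320nm excitation of the europium donor.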
BRCA1 expr up = increases BRCA1 expression. MCF7-BRCA1-FFLuc reporter, luminescence, 48 h; response scale: scaled: vehicle 0%, 10 µM genistein 100%. Potency, µM (top dose mostly 46.1 µM), for inactives: at the top dose activation, actives largely listed as activators. 1.1% of 380,000 active. AID 624202; note: potency is the fitted concentration of half-maximal effect; nearly all actives have a fitted effect of over 80% in size
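MCF7 cells carrying a BRCA1-firefly luciferase reporter (2000 cells/well, phenol-red free MEM) were attached for 2 h at 37 °C, then given compounds for 48 h. Luminescence was read 15 min after luciferase reagent; activity normalized to genistein (10 microM) and DMSO.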
* = called active by the depositor; [ ] = dose if it differs, or a comment. Rows were chosen to be rich in hits. Some 1.4% of all compounds tested hit in one or more screens of this group. Unless noted, calls come from the whole dose curve; as a rule, active = well fitted curve in the direction sought with a large enough effect; inconclusive = small, poorly fitted or top-dose-only effect, or another doubt; inactive = no such curve, though single readings can be large; an effect the other way counts as inactive or inconclusive.

Cc1ccsc1/C=C/c1ccc2ccccc2n1 was read as uPA generation -5%, IL-2 act 0, p53 reactivator 13%, TCR act 0% and BRCA1 expr up 16%.
CC1(C)Oc2cc3oc(-c4cc(O)cc(O)c4)cc3cc2CC1O (centres undefined) was read as uPA generation 8.9µM*, IL-2 act 0, TCR act 3% and BRCA1 expr up -18%.
For CCOC(=O)C1=C(C)N(c2ccc(C)c(C)c2)C(=O)/C1=C\c1ccco1 the results were IL-2 act -2, p53 reactivator 2%, TCR act -2% and BRCA1 expr up 2%.
For OCc1ccc(N=Nc2ccccc2)cc1 the results were uPA generation inconclusive, IL-2 act 1, TCR act -1% and BRCA1 expr up 3.2µM*.
Nc1nc(SCc2ccccc2)sc1C(=O)N1CCCCC1 was read as IL-2 act -3 and BRCA1 expr up 2.2µM*.
Brc1ccccc1/C=N/Nc1ccccn1 was read as uPA generation -4%, IL-2 act -4, p53 reactivator 9%, TCR act 0% and BRCA1 expr up -21%.
For Cc1ccc(CSc2nnc(-c3ccc4c(c3)OCO4)o2)cc1 the results were uPA generation 5%, IL-2 act 1, p53 reactivator 4%, TCR act 13% and BRCA1 expr up inconclusive.
For COc1ccccc1OCc1cc(C(=O)N2CCN(C)C(c3ccccc3)C2)no1 (centres undefined) the results were uPA generation -1%, IL-2 act 0, p53 reactivator inconclusive, TCR act -6% and BRCA1 expr up 10µM*.
`COc1cccc(NC(=O)c2sc3nc4n(c(=O)c3c2C)CCC4)c1` gave uPA generation -19%, IL-2 act -2, p53 reactivator 27%, TCR act -5% and BRCA1 expr up 10µM*.
`COc1ccc(NC(=O)c2cnn(-c3ccccc3)c2C)cc1OC` gave uPA generation -3%, IL-2 act 4, p53 reactivator inconclusive and BRCA1 expr up 4µM*.
CCc1ccc(NC(=O)CCCN2C(=O)C3CC=CCC3C2=O)cc1 (centres undefined) was read as uPA generation -4%, IL-2 act -1, p53 reactivator -4%, TCR act 14% and BRCA1 expr up 7.9µM*.
`CCOCCCNC(=O)c1ccc2c(c1)ncn2C1CCCC1` gave uPA generation 11%, IL-2 act -2, p53 reactivator inconclusive, TCR act -3% and BRCA1 expr up inconclusive.
CCCCOC(=O)Nc1ccc(N2CCCCC2)cc1 was read as uPA generation -4%, IL-2 act 1, p53 reactivator 5%, TCR act 4% and BRCA1 expr up inconclusive.
`O=C(Nc1ccc2c(c1)OCO2)c1c(F)cccc1F` gave IL-2 act 4, p53 reactivator inconclusive, TCR act -21% and BRCA1 expr up 4.5µM*.
`Cc1ccccc1NC(=O)Nc1ccc2c(c1)OCO2` gave uPA generation -3%, IL-2 act -3, p53 reactivator 27%, TCR act 3% and BRCA1 expr up 5.6µM*.
For CC1(C)CC(=O)C=C(c2ccc(CO)cc2)C1=O the results were IL-2 act -3 and BRCA1 expr up -12%.
`O=C(Cc1ccc(Cl)cc1)Nc1cc(Cl)ccn1` gave uPA generation -4%, IL-2 act 1, TCR act -1% and BRCA1 expr up 7.1µM*.
`N#Cc1ccc(CSc2ccccn2)c(Cl)c1` gave uPA generation -3%, IL-2 act 5, TCR act -2% and BRCA1 expr up 52%.
For CN(C)C(=O)c1ccc(NC(=O)c2cncc(Br)c2)cc1 the results were uPA generation 9%, IL-2 act 2, p53 reactivator inconclusive, TCR act -5%[46.1 µM] and BRCA1 expr up 11µM*.
For CC1CCCN(c2nc3ccsc3c(=O)s2)C1 (centres undefined) the results were IL-2 act -3, p53 reactivator inconclusive, TCR act -6% and BRCA1 expr up 13µM*.
CCOC(=O)c1cc(OCc2csc(-c3ccccc3)n2)cc(C(=O)OCC)c1 was read as BRCA1 expr up 3%.

Source: PubChem BioAssay
